HPGD inh – inhibitors of human 15-hydroxyprostaglandin dehydrogenase (HPGD); purified HPGD, NADH fluorescence kinetic, PGE2 substrate; AID 894; hit rate 4.3% among 150,000; Potency, µM, inactives show at the highest dose activity change, negative = inhibition, usual class: inhibitors; P15428; further: potency means the concentration at half of the fitted maximal effect
Target sequence (P15428 whole entry, looked up): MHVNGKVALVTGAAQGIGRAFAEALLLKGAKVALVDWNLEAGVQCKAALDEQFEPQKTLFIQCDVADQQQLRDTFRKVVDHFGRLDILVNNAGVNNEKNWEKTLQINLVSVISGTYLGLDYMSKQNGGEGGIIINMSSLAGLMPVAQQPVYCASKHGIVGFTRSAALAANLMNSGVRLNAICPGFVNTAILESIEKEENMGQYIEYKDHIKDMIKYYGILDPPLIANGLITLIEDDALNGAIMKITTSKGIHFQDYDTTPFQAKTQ
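NADH formation kinetics: reaction with 30 uM PGE2 and 1 mM NAD+ (final), 20 nM enzyme, Tris-HCl pH 8 with Tween 20, after 15 min compound preincubation at room temperature. Fluorescence change, last versus first of five reads.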
ALDH1A1 inh – blocks purified human ALDH1A1 activity. hit rate 7.3% among 220,000. Purified ALDH1A1, NADH fluorescence, propionaldehyde substrate. Potency, µM (doses to about 75.3 µM), for inactives: at the top dose activity, negative = inhibition, hits mostly inhibitors. P00352;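 further: potency means the concentration at half of the fitted maximal effect; plate controls were no enzyme wells and a reference inhibitor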
Lamin A splicing – changes lamin A minigene splicing in HeLa cells | Potency, µM (highest dose often 46.1 µM), inactives show top-dose ratio change, negative = inhibition, usual class: inhibitors | hit rate 0.01% among 200,000 | AID 1487 | HeLa LMNA splicing GFP/RFP minigene ratio, 48 h; active means well fitted inhibition curve with a large enough effect in the signal ratio, with a control signal flat, not every such curve was filed as active; inconclusive means small, poorly fitted or top-dose-only effect, or effect the other way, or a change in a side signal; the % refers to the signal ratio; further: potency means the concentration at half of the fitted maximal effect
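S3 HeLa stable clones carrying a lamin A-EGFP splicing minigene plus DsRed2 were seeded at 600 cells/well in Opti-MEM with 2% FBS, pin-dosed and incubated 48 h at 37°C. Acumen cytometry (488 nm) gave the GFP/RFP total-intensity ratio.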
Luc counter – counter-screen: inhibitors of Kinase-Glo firefly luciferase; Q27757; Kinase-Glo luciferase, ATP luminescence, 8 min; Potency, µM (titrated, usually from 38.3 µM), inactives show top-dose activity change, negative = inhibition, actives largely listed as inhibitors; hit rate 0.28% among 200,000; AID 1379; active means well fitted inhibition curve with a large enough effect; inconclusive means small, poorly fitted or top-dose-only effect; further: potency means the concentration at half of the fitted maximal effect; nearly all actives have a fitted effect of over 60% in size
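Recombinant Kinase-Glo luciferase, 10 uM ATP (linear range), luciferin; imidazole pH 7.2 / KCl / MgCl2 / Tween / BSA buffer; 8 min RT; luminescence.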
PNC inhibitor – blocks assembly of the perinucleolar compartment; PC3M PTB-GFP, PNC prevalence imaging, 16 h; hits give low values; activity change (PNC), negative = inhibition, % at 10 µM; hit rate 3.1% among 140,000;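 active means readout at or below -70, meaning at least 70% loss of cells showing the perinucleolar compartment, a nuclear body marking cancer cells; inconclusive means readout between -30 and a set limit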;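 further: plate controls were DMSO wells for no effect and camptothecin positive control wells for full effect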
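Compounds are pinned in duplicate onto adhered PC3M cells stably expressing GFP-tagged PTB and incubated 16 h at 37 C. Cells are then fixed, nuclei stained with Hoechst, and PNC-positive cells counted.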
Starred values were filed as active, the others as inactive; u = inconclusive; x = no result shown; [ ] = remark or other dose. Sampled rows, rich in hits. Any-hit rate of the full collection: about 10%. Unless noted, the call rests on the fitted dose curve; in most records, active means well fitted inhibition curve with a large enough effect (not every such curve was filed as active); inconclusive means small, poorly fitted or top-dose-only effect, or another doubt; inactive means no such curve, though single readings can be large or run the other way. Unless noted, on the % scale 0 is the no-effect control and ±100 the full control effect.

SMILES	HPGD inh	ALDH1A1 inh	Lamin A splicing	Luc counter	PNC inhibitor
Cc1cc2sc(C)[n+](CCCOS(=O)(=O)O)c2cc1C	-2%	-1%[13.5 µM]	x	-4%[7.66 µM]	x
Cc1cc(N2CCCC2)n2nc(C)nc2n1	-9%	1%	6%	4%	-84*
CCOc1ccc(NC(=O)C(c2ccccn2)N(C(=O)CCl)c2ccc(F)cc2)cc1 (centres undefined)	1%	11µM*	5%	-2%	-16
O=C1CCCN1c1ccc(S(=O)(=O)Oc2ccc(Cl)cc2)cc1[N+](=O)[O-]	7.9µM*	-12%	0%	-1%	-3
Fc1ccc(N=C2NN=C(c3cc(F)ccc3F)CS2)cc1	-21%	u	u	-1%	18
O=S(=O)(c1ccc(-c2ccccc2)cc1)N1CCOCC1	-15%	2%	-1%	12%	10
COC(=O)c1ccc(C(NC(=O)OCc2ccccc2)/C(F)=C/[C@@H](C)C(=O)NCc2ccc(-c3ccccc3)cc2)cc1 (some centres undefined)	-10%	-4%	u	2%	-19
O=C(CC1Sc2ncnn2C1=O)Nc1ccccc1 (centres undefined)	16µM*	2µM*	-8%	4%	-3
O=C(CSc1nnc(-c2ccccc2)c(-c2ccccc2)n1)Nc1ccccc1Cl	x	x	-6%[46 µM]	x	x
CCN1CCN(C(c2cccc(OC)c2)c2sc3nc(C)nn3c2O)CC1 (centres undefined)	-6%	8%	-15%	0%	u
N[C@H](C(=O)O)[C@@H]1[C@@H](C(=O)O)C1(F)F	-5%	8%	x	0%	x
COc1cc(NC(=O)COCc2cc(-c3ccc4c(c3)OCO4)on2)c(OC)cc1Cl	x	x	-17%[46 µM]	x	x
COc1ccccc1CN1CC2(CCN(S(C)(=O)=O)CC2)C1	-3%	3%	x	-3%	x
Cc1ccc(-n2ncc(C(=O)N3CCC(c4ccccc4)C3)c2C2CCN(C(=O)OC(C)(C)C)CC2)cc1 (centres undefined)	x	x	-2%[46 µM]	x	x
COC(=O)c1ccc(Sc2ccccc2NS(=O)(=O)c2ccc(C)cc2)nc1	0%	28µM*	-1%	-4%	35
Cc1cc(C)c(NC(=O)Cn2nc(-c3ccncc3)ccc2=O)c(C)c1	x	x	-3%[46 µM]	x	x
c1ccc(Cn2nnc3c(N4CCc5ccccc54)ncnc32)cc1	u	u	-16%	1%	u
Nc1ncnc2c1ncn2C1OC(CO)C(O)C1O (centres undefined)	-10%	-6%	u	-5%	x
CCn1ncc(Br)c1C(=O)Nc1ccc(F)cc1F	-13%	-8%	0%	1%	36
CCCCNC(=O)c1ccc(NC(=O)C2CCCO2)cc1 (centres undefined)	u	-7%	9%	-1%	47
Cc1cccc(C2=N[C@@H](CC(C)C)CO2)c1	-7%	0%[120 µM]	x	-9%[39.9 µM]	x
CCCOc1ccc(OCCSc2nnc(N)s2)cc1	5µM*	7%	u	-3%	20
O=c1c2ccccc2nc(SCc2ccc([N+](=O)[O-])cc2)n1-c1ccccc1	-6%	5%	0%	-3%	37
CCN1C(=O)/C(=C\c2ccncc2)SC1=Nc1ccc(C)c(C)c1	-29%	u	4%	-2%	34
Cc1c(Cl)c([N+](=O)[O-])nn1CCCC(=O)Nc1sc2c(c1C(N)=O)CCC(C)C2 (centres undefined)	5µM*	5%	-9%	5%	48
SMILES	HPGD inh	ALDH1A1 inh	Lamin A splicing	Luc counter	PNC inhibitor
Cn1c(=O)c(C(=O)CCl)c(N)n(Cc2ccccc2)c1=O	-7%	7.1µM*	u	2%	21
O=S(=O)(NCCCCCNS(=O)(=O)c1ccccc1)c1ccccc1	-11%	0.56µM*	u	-2%	-91*
COCCn1c(SCC(=O)c2ccccc2)nc2ccccc2c1=O	x	18µM*	7%[46 µM]	-9%	x
O=C(CCl)Nc1cc2[nH]c(=O)[nH]c2cc1Br	x	2µM*	u	1%	x
CCOC(=O)C1=C(c2ccccc2)N=C2SCC(=O)N2C1c1ccc(OC)c(OC)c1 (centres undefined)	-14%	12%	-8%	-2%	32
C/C(=N\Nc1cc(C)nc(-c2ccccc2)n1)c1cccc([N+](=O)[O-])c1	x	13µM*	x	3%	x
COc1ccc(C(=O)CSc2n[nH]c(-c3ccco3)n2)cc1	3.5µM*	-6%	23%	-1%	-107*
COc1ccccc1CCc1nnc(CCC(=O)N(C)Cc2cccc3ncccc23)o1	x	6%	-1%[46 µM]	0%	x
O=c1[nH]c(C(F)(F)F)nc2c1nnn2Cc1ccccc1F	18µM*	12%	21%	18%	19
CCc1ccc(CNC(=O)c2sc3ncnc(N(C)C4CCCCC4)c3c2C)cc1	x	x	-12%[46 µM]	x	x
CC1CCCCN1CCCNC(=O)c1ccc2c(c1)sc1nc(-c3ccc(F)cc3)cn12 (centres undefined)	x	x	1%[46 µM]	x	x
[O-]/C(=C(\C(=S)NCc1ccccc1)[n+]1ccccc1)c1ccc(Cl)s1	x	18µM*	x	6%	x
O=S(=O)(c1cccc2c(I)cccc12)N1CCCNCC1	-11%	2%	u	-1%	x
Cc1ccc(-c2c(C(=O)N3CCOCC3)oc(=O)c3ccccc23)cc1	-12%	1.6µM*	10%	4%	u
CCOC(=O)C1CCCN(Cc2ccccc2F)C1 (centres undefined)	-5%	11µM*	4%	1%	-89*
O=C(Nc1ccccc1)c1ccc(-c2ccccc2Cl)o1	-20%	-15%	u	-3%	-92*
Cc1ccc(CC(=O)Nc2nc3ccccc3s2)cc1	-17%	u	17%	-1%	8
O=C1CC(C(F)(F)F)=NN1	x	-3%	x	x	x
COC(=O)c1nnn(CC(=O)NC(=O)Nc2ccccc2F)c1C(=O)OC	x	12%	11%[46 µM]	1%	x
O=C(NCc1ccc(F)cc1)N[C@@H](Cc1ccccc1)C(=O)O	-3%	u	-3%	5%	-127*
CCC(=O)N1CCc2cc(Br)cc(S(=O)(=O)NCCc3cccc(C)c3)c21	x	x	2%[46 µM]	x	x
CCCCOC(=O)CSc1nc(N)c(C#N)c(-c2ccc(OCC)cc2)c1C#N	-17%	20µM*	6%	-1%	u
O=C1OC(/C(=C\Nc2cc(Cl)ccc2O)[N+](=O)[O-])c2ccccc21 (centres undefined)	x	14µM*	-10%[9.22 µM]	3%	x
O=C(CN1C(=O)C2(SCC(=O)N2c2ccc(Cl)cc2)c2ccccc21)NCCc1ccccc1 (centres undefined)	x	x	2%[46 µM]	x	x
COc1ccc(N(C(=O)c2ccco2)C(C(=O)NC2CCCC2)c2ccc(N(C)C)cc2)cc1 (centres undefined)	-4%	2.5µM*	4%	1%	-24
SMILES	HPGD inh	ALDH1A1 inh	Lamin A splicing	Luc counter	PNC inhibitor
O=C(OCc1nnc(-c2ccccc2)o1)c1ccc2c(c1)OCCO2	7.9µM*	6%	-3%[0.0737 µM]	-2%	-6
CS(=O)(=O)N1CCC2(CCCN(C(=O)Nc3ccccc3)C2)CC1	-7%	13%	x	-1%	x
CCOC(=O)C1=C(C)NC(=O)NC1c1cc(Br)c(O)c(OC)c1 (centres undefined)	-6%	2%	9%	-3%	u
CN(C)c1ccc(CNc2ncc(Br)cc2Br)cc1	-21%	3.2µM*	9%	-2%	4
CCOC(=O)c1c(S(=O)(=O)N2CCCC(C(=O)N3CCN(c4ccc(F)cc4)CC3)C2)c(C)n(C)c1C (centres undefined)	x	x	-7%[46 µM]	x	x
O=C(CCCC(=O)N1CCN(c2ccc([N+](=O)[O-])cc2)CC1)c1ccccc1	-5%	28µM*	-10%	1%	19
O=S(=O)(CCSc1ccc(C(F)(F)F)cn1)c1ccc(Cl)cc1	x	-12%	-21%[46 µM]	x	x

Assay outcomes as filed in PubChem BioAssay.
